Compound activity deposited in PubChem BioAssay by Sanford-Burnham Center for Chemical Genomics.
aDG glyco up: increases alpha dystroglycan glycosylation; hit rate 0.22% among 360,000; activation, % at 10 µM; Pro5-aDG cells, alpha-DG glycosylation AlphaScreen (IIH6); 0% Pro5, 100% B10-LARGE cell signal; AID 624168;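 active = activation of at least 8% versus controls, or a plate z-score of at least 8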;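 note: Pro5 are CHO cells carrying HIG-tagged alpha-DG that lacks glycosylation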
FAS TE block: FAS thioesterase (human) inhibition | inhibition, % at 15 µM | hit rate 0.67% among 360,000 | P49327 | recombinant FAS-TE, OMFH fluorogenic substrate, fluorescence endpoint;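 active = compounds whose normalised, plate-corrected inhibition of enzyme fluorescence in the single-dose primary screen is 50% or more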;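 note: 0% = DMSO with enzyme and 100% = substrate without enzyme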
GC-A act: GC-A (human) enzyme activation; P16066; HEK293 GC-A cells, cGMP TR-FRET, EC30 ANP; 0% at EC30 ANP, 100% saturating ANP; activation, % at 10 µM; hit rate 0.14% among 370,000; AID 1671463; in the data active = activation above about 40%
Target sequence (P16066 whole entry, looked up): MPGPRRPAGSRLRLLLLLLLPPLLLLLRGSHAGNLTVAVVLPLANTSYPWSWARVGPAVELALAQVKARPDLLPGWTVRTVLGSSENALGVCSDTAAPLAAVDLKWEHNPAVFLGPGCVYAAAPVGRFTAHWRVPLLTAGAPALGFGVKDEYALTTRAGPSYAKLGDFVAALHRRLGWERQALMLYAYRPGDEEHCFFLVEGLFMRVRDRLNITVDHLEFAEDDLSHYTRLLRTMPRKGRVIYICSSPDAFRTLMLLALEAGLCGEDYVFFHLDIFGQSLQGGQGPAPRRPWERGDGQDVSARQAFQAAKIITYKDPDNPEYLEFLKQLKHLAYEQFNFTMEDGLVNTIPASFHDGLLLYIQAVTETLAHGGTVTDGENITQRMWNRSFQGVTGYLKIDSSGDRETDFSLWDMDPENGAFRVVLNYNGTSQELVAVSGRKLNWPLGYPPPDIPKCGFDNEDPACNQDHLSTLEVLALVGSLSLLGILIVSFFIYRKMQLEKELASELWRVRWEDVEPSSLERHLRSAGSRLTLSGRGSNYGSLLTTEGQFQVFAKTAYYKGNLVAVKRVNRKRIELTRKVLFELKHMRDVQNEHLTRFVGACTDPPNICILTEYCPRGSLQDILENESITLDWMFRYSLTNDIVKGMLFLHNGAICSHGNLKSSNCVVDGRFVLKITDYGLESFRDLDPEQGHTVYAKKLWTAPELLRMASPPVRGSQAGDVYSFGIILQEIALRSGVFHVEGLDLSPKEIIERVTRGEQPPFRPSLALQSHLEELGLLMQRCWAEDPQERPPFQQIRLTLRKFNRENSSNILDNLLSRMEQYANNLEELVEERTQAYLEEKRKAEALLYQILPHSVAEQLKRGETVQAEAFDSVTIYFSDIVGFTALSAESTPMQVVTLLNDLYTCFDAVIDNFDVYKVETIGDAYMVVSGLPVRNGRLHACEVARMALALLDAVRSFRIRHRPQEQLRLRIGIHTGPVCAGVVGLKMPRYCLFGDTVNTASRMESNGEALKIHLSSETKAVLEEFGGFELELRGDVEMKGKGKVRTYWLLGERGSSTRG
GC-B act: GC-B (human) receptor activation | P20594 | hit rate 0.11% among 370,000 | HEK293-GC-B cells, CNP EC30, cGMP TR-FRET; 0% at EC30 CNP, 100% saturating CNP | activation, % at 10 µM | AID 1920062;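 active = activation at 10 µM reaching about 35% in either raw or pattern-adjusted values, limit read from the data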
Numbers without * were called inactive; . = not tested or not shown. The list is not random: actives were taken first. Their share in the collection is about 1.1%.

SMILES	aDG glyco up	FAS TE block	GC-A act	GC-B act
N#Cc1ccc(Nc2nc(-c3ccc(O)cc3O)cs2)cc1C(F)(F)F	-0.2	60.7*	.	.
Cc1ccccc1C(=O)NC1CCCCN(C(C)C)C1=O (stereo not drawn)	.	.	-0.5	6.3
O=C(OC1CCOC1=O)c1cc(-c2cccs2)nc2ccccc12 (stereo not drawn)	-0.1	14.7	50.8*	8.2
C[C@@H]1CCCCO[C@H](CN(C)Cc2ccc(Cl)c(Cl)c2)[C@H](C)CN([C@@H](C)CO)C(=O)c2cc(NC(=O)Nc3ccc(F)cc3)ccc2O1	2.4	28.6	4.6	-1.2
COc1ccc(COc2cc(-c3cccc(OC)c3)nc3ccc(NC(=O)C(C)C)cc23)cc1	0.1	16.4	52.5*	54.8*
CCOC(=O)CC1CCCCN1C(=O)c1cc(COc2cccc3cnccc23)on1 (stereo not drawn)	6.7*	2.8	0.0	3.5
NC(=S)N/N=C1\CC(c2ccc3c(c2)OCCO3)Oc2ccc(F)cc21 (stereo not drawn)	0.5	22.9	32.0	41.7*
O=C1N=c2ccccc2=C1c1sc(=O)[nH]c1O	-0.1	-7.3	-6.4	-5.1
COC(=O)[C@]12C[C@H](CC(=O)NCC34CC5CC(CC(C5)C3)C4)C(=O)N(Cc3ccc4c(c3)OCO4)C1=C[C@H](COCc1ccccc1)O[C@@H]2C	.	.	0.6	1.4
Cc1nc2c(N=Nc3ccccc3F)c(N)nn2c(N)c1C#N	-0.1	-1.7	42.7*	-2.5
Cc1ccc(Cc2c(-c3ccc(Cl)cc3)nc3ccc(Cl)cn23)cc1	-0.1	20.6	28.4	26.5
COC(=O)C1CN(Cc2ccccc2)CCS(=O)(=O)N1Cc1cn(Cc2ccc(Cl)cc2)nn1 (stereo not drawn)	.	.	-8.3	-8.7
CC(=O)Nc1ccc(Nc2c3c4c(cccc4n(C)c2=O)C(=O)c2ccccc2-3)cc1	-0.4	-42.4	27.9	38.1*
CCCC1=C(C(=O)OCC)C(/C=C/c2ccccc2)n2ncnc2N1 (stereo not drawn)	-0.1	2.1	44.8*	1.2
O=C(NC1=C(Nc2ccc(F)cc2)C(=O)c2ccccc2C1=O)c1ccc(Cl)cc1	5.4*	12.6	-7.1	-2.7
COC(=O)c1ccc2nc(-c3ccc(F)cc3)c(Cc3cccc(F)c3)n2c1	0.6	19.2	28.3	38.9*
CCOC(=O)C1CCN(C(=O)c2ccc3c(=O)n4nc(Nc5ccccc5)sc4nc3c2)CC1	0.2	39.3	34.2	40.3*
O=C(N/N=C/c1ccc([N+](=O)[O-])o1)c1cc2ccccc2o1	3.6*	3.7	0.8	-8.0
O=c1c2c3nc4ccccc4nc3n(Cc3ccccc3)c2ncn1Cc1ccco1	0.5	9.4	46.1*	47.9*
N/C(=N\OC(=O)c1ccc(Cl)c([N+](=O)[O-])c1)c1ccccn1	0.5	9.1	2.2	-4.5
CCC(c1nc2ccccc2[nH]1)n1c(-c2ccc3cc[nH]c3c2)nc2ccccc21 (stereo not drawn)	.	.	-19.9	-22.7
O=S1(=O)C=CCN1Cc1cn(Cc2ccc(C(F)(F)F)cc2)nn1	.	.	0.5	-1.7
O=C(NC1CCCCN(Cc2ccc(Cl)cc2)C1=O)c1cccc2nsnc12 (stereo not drawn)	.	.	-4.5	1.7
Cc1ccc(CN=Cc2[nH]c3ccc(Br)c(Cl)c3c2O)cc1	3.9*	9.6	-2.8	-3.4
Cc1cccc2c1CCC1CN(Cc3ccccc3)S(=O)(=O)N21 (stereo not drawn)	.	.	-1.1	-1.7
SMILES	aDG glyco up	FAS TE block	GC-A act	GC-B act
CC[C@@]12C(=O)N(c3cccc(F)c3)C(=O)N1[C@H](c1ccc(F)cc1)[C@@H]1C(=O)N(C3CCCCC3)C(=O)[C@@H]12	-0.2	31.2	.	.
CCN(CC)c1ccc(NC2=C(Cl)C(=O)c3ccccc3C2=O)cc1	-1.3	25.5	.	.
COc1ccc(OC)c(/C=N/N(C)c2ccccc2)c1	-0.1	21.5	1.1	-6.5
CN(C)c1cccc(/C=C2\CC3(OC(=O)C4CCCC4)CCCN2C3)c1 (stereo not drawn)	.	.	-2.4	-10.3
COC(=O)[C@@H](Cc1ccc(O)cc1)NC(=O)[C@H]1O[C@@H](n2cnc3c(=O)[nH]c(N)nc32)[C@H](O)[C@@H]1O	.	.	9.0	11.7
CC(C)c1ccc(NC(=O)C2Cc3c(-c4cccc(C(N)=O)c4)ccnc3O2)cc1 (stereo not drawn)	0.1	11.1	-0.5	1.7
Cc1ccc(Cn2cc(C(=O)c3ccc(F)cc3)c(=O)c3cc4c(cc32)OCCO4)cc1	0.0	21.2	28.3	37.5*
COCCCNC(=O)CCn1c(=O)c2ccccc2n(Cc2cccc([N+](=O)[O-])c2)c1=O	-0.1	41.9	-5.4	1.4
O=[N+]([O-])c1nn(-c2ccc(Cl)cc2)n(O)c1=NCc1ccccc1Cl	0.1	3.3	42.6*	-7.8
Cc1nn(-c2ccccc2)c2sc(C(=O)N3CCC4(CC3)OCCO4)cc12	.	.	3.2	4.4
Cc1ccc(CSc2ccc(S(=O)(=O)N3CCCC3)cn2)cc1	0.1	39.7	0.4	7.9
S=C(c1ccc(-c2ccc(Br)cc2)o1)N1CCOCC1	-0.1	34.0	27.8	35.7*
CN1Cc2nnn(Cc3ccccc3)c2-c2cc(F)ccc2S1(=O)=O	.	.	-2.5	-1.2
Cc1ccc(Cc2c(-c3ccco3)nc3c(C)cc(Br)cn23)cc1	-0.3	14.7	49.0*	49.7*
Clc1ccc(-n2nnnc2SCc2c(-c3ccccc3)nc3sccn23)cc1	-0.1	23.5	25.4	39.0*
COC(=O)[C@]12C[C@H](CC(=O)N3CCCC3)C(=O)N(Cc3ccccc3)C1=C[C@H](C(C)(C)C)O[C@@H]2C	.	.	-6.3	-7.2
O=c1oc2c(O)c(O)cc3c(=O)oc4c(O)c(O)cc1c4c23	-0.1	83.6*	.	.
Fc1c(F)c(F)c(/C=N/NC(=S)Nc2cccnc2)c(F)c1F	0.6	8.4	58.1*	0.8
COC(=O)C1=C(C)N(C)C(=NCc2ccc3c(c2)OCO3)NC1c1ccccc1 (stereo not drawn)	.	.	-2.8	3.0
Cc1ccc(OCCOC(=O)c2sc(=S)n(C)c2C)cc1	0.1	58.5*	1.1	-4.5
O=C(CCN1CCOCC1)c1ccccc1	0.0	-10.8	.	.
CN1CCN(c2ccc(NC(=O)c3ccc(-c4ccc(Cl)cc4)o3)cc2)CC1	5.5*	8.3	6.4	7.1
COc1cc(CNc2ccc3[nH]c(=O)[nH]c3c2)ccc1OCc1ccccc1F	0.0	0.3	-2.4	43.0*
COC(=O)c1ccc2nc(-c3ccc(C)cc3)c(Cc3ccc(C)cc3)n2c1	0.9	16.1	34.0	50.2*
COc1cccc(NC(=O)COc2ccc(C)cc2)c1	0.0	0.8	-1.9	0.7
Cc1ccc(S(=O)(=O)c2nnn3c2nc(N2CCOCC2)c2ccccc23)cc1	0.0	36.7	34.5	37.7*
